Source: PubChem BioAssay
Apoferritin bind – qHTS Assay for Identification of Novel General Anesthetics | apoferritin/1-aminoanthracene competitive binding, fluorescence | Ferritin light chain (Equus caballus), P02791 | actives 0.074% (n = 350,000) | Potency, µM (doses to about 77.5 µM), for inactives: top-dose activity change, negative = displacement, hits mostly inhibitors | AID 485281, 2010; active means well fitted inhibition curve with a large enough effect; inconclusive means small, poorly fitted or top-dose-only effect; inactive means no such curve, though single readings can be large or run the other way; further: potency means the concentration at half of the fitted maximal effect; on the % scale 0 is the no-effect control and ±100 the full control effect; nearly all actives have a fitted effect of over 20% in size
Target sequence (P02791 2-175 limits assumed): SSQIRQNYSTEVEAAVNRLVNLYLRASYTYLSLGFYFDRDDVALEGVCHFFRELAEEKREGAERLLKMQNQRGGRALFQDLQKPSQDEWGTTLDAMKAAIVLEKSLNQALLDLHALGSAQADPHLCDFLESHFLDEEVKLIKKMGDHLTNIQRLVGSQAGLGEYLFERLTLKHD
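Horse-spleen apoferritin (10 uM) was mixed with 50% saturated 1-aminoanthracene in PBS, exposed to compounds for 10 min at room temperature, and read for fluorescence (ex 380 nm, em 535 nm). Competitive displacement was fitted with a four-parameter Hill equation.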
D2 ag-1 – HTS Assay for Allosteric Agonists of the Human D2 Dopamine Receptor: Primary Screen for Agonists | HEK293 T-REx D2 cells, calcium flux agonist mode | activation, % at 2 µM | actives 0.53% (n = 340,000);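 active means activation over 3 SD above normal in the single-dose calcium agonist read, cut at about 30% in these data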; further: 0% is about no effect
Target sequence (P14416 whole entry, looked up): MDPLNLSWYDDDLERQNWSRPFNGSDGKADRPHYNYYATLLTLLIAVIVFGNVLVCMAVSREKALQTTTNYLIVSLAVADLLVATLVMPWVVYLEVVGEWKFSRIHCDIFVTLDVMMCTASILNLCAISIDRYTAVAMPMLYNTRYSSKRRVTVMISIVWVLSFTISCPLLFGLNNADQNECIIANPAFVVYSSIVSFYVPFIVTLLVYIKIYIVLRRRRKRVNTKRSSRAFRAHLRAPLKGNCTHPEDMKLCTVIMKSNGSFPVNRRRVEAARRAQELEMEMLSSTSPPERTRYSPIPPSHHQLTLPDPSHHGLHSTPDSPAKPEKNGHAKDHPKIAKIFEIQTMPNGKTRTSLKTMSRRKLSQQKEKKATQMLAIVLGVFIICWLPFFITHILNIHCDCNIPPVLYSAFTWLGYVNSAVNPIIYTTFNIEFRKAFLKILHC
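In this primary screen, compounds producing a positive calcium signal within 180 s of addition to tetracycline-induced, force-coupled HEK293 Trex D2 cells are flagged; cells are dye-loaded with a no-wash calcium kit beforehand.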
D2 PAM-1 – HTS Assay for Positive Allosteric Modulators of the Human D2 Dopamine Receptor: Primary Screen for Potentiators. HEK293 T-REx D2, calcium flux, EC20 dopamine potentiation. potentiation, % at 10 µM. actives 0.34% (n = 340,000);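 active means potentiation over 3 SD above the plate norm, cut at about 30% in these data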; further: 0% is about no effect
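Potentiation of an EC20 dopamine calcium response measured kinetically over 180 s, after a preceding 180 s compound-only read flagging agonists. Cells: inducible Hek293 Trex D2 line, 4000/well, cultured overnight at 30 C before dye loading.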
D2 ag-2 – Beta-Arrestin HTS for Positive Allosteric Modulators of the Human D2 Dopamine Receptor: Agonists | D(2) dopamine receptor (Homo sapiens), P14416 | DiscoveRx PathHunter D2 beta-arrestin, luminescence, 90 min; 100% = 57 uM dopamine signal | actives 0.084% (n = 360,000) | activation, % (no concentration beside the values); in the data active means activation above about 40%; inconclusive means between about 15% and that limit
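Agonist mode: compounds alone added to overnight-plated D2 PathHunter cells for 90 min at 37 C, with 57 uM final dopamine (EC100) defining full response. Beta-arrestin recruitment detected by chemiluminescent reagent, read after 1 h at ambient temperature.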
D2 antag – HTS Assay for Allosteric Antagonists of the Human D2 Dopamine Receptor: Primary Screen for Antagonists. actives 2% (n = 340,000). D(2) dopamine receptor (Homo sapiens), P14416. AID 485344, 2010. HEK293 TREx D2 cells, calcium flux, dopamine EC80. inhibition, % at 10 µM; in the data active means inhibition above about 30%; inactive means below that, where a call was filed; further: 0% is about no effect
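HEK293 T-REx D2 cells, tet-induced, calcium dye no-wash. Cpd pintool add, 180 s kinetic, then EC80 DA, 180 s kinetic. Ca flux read.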
D2 PAM-2 – Beta-Arrestin HTS for Positive Allosteric Modulators of the Human D2 Dopamine Receptor: Potentiators; actives 0.23% (n = 360,000); potentiation, % (test concentration not listed); DiscoveRx D2 beta-arrestin cells, luminescence, 90 min; 100% = 57 uM dopamine signal; in the data active means potentiation above about 50%; inconclusive means mostly about 30% to 49%
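D2 cells co-treated with compound plus 50 nM dopamine (EC20) for 90 min at 37 deg C to detect potentiation. Beta-arrestin recruitment was read as enzyme-fragment luminescence after 1 h at ambient temperature. Full response was set by 57 uM dopamine.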
Starred values were filed as active, the others as inactive; u = inconclusive; x = no result shown; ! = a repeat was not active. Rows were chosen to be rich in hits. Some 2.5% of all compounds tested hit in one or more screens of this group.

SMILES | Apoferritin bind | D2 ag-1 | D2 PAM-1 | D2 ag-2 | D2 antag | D2 PAM-2
C=CCN(CC=C)S(=O)(=O)c1ccc(NC(=S)NC(=O)c2ccco2)cc1 | 17.8µM* | x | x | 2.6 | x | -9.3
COc1ccc(N2CCN(Cc3cc4c(cc3Br)OCCO4)CC2)cc1 | 4.4% | -0.4 | -16.0 | -5.6 | 29.0 | 9.2
CCOC(=O)CN(c1ccccc1)S(=O)(=O)c1ccc(F)cc1 | -3.8% | -0.1 | 14.3 | -2.2 | -9.5 | -6.6
COc1ccc(-c2cc(C(=O)N/N=C/c3cccnc3)c3cc(C)cc(C)c3n2)cc1 | -18.7% | 0.4 | -18.0 | -2.1 | 8.3 | -7.5
Cc1cc(C)nc(/N=C(\N)Nc2ccc(-c3ccccc3)cc2)n1 | u | 19.3 | 5.1 | -7.5 | 6.6 | -15.8
C[C@H](OC(=O)c1[nH]cnc1C(=O)N1CCN(C(=O)OC(C)(C)C)CC1)c1ccccc1 | x | x | x | -0.8 | x | -47.7
COc1ccccc1/C=C1\SC(=S)N(Nc2nc(C)cc(C)n2)C1=O | -21.4% | 0.5 | 3.2 | -1.7 | -13.2 | -15.1
Cn1nc(C(=O)OCC(=O)N2CCc3ccccc32)c2ccccc2c1=O | -0.5% | -0.6 | 31.5* | -1.1 | 7.7 | -21.1
COc1ccc(OC)c2sc(N(CCCN(C)C)C(=O)c3ccc(S(=O)(=O)N4CCc5ccccc5C4)cc3)nc12 | x | 3.2 | -18.9 | x | 11.5 | x
C/C(=N\Nc1ccc(Cl)c(C(=O)O)c1)c1ccc(N2CCOCC2)cc1 | 14.8% | 2.0 | -0.6 | -0.6 | 33.1* | 7.2
Cc1cc(C)cc(N=c2c([N+](=O)[O-])nn(-c3cccc(Cl)c3)n2O)c1 | u | -1.9 | -11.0 | 8.6 | 9.9 | 97.4*
CN1CCc2nc(SCCOc3ccccc3)c(C#N)cc2C1 | -13.1% | 0.0 | x | -2.7 | 30.9* | -22.9
CCc1nn(C(C)C(=O)NCCN2CCN(c3cccc(C)c3C)CC2)c(=O)c2cc3occc3n12 (stereo unspecified) | -5.1% | 2.6 | -28.4 | 1.1 | 51.5* | -28.5
CC(C)c1ccc(NC(=O)N2CCN(c3ccc(Cl)c(Cl)c3)CC2)cc1 | 33.8% | -0.7 | -4.1 | x | x | x
CCOC(=O)C1(Cc2ccccc2C(F)(F)F)CCN(CCCn2cccn2)CC1 | 0.0% | -0.2 | -21.9 | -2.7 | 47.9* | -13.6
COc1cc(CNc2ccc3[nH]c(=O)[nH]c3c2)cc(Br)c1OCc1ccccc1F | -0.9% | 0.7 | 43.6*! | 10.9 | -4.5 | -2.4
CC(=O)c1ccc2c(c1)N(C)c1ccccc1S2 | -5.8% | x | 0.2 | 4.8 | x | 7.7
Cc1ccc(NC(=O)c2ccc(OCc3c(C)noc3C)cc2)nc1 | x | -1.3 | -3.5 | -0.3 | 34.1* | 4.6
Oc1ccc[n+](/C=C\c2ccccc2)c1 | x | 0.3 | 13.5 | 0.3 | 37.9* | -9.6
O=C(COc1ccc(S(=O)(=O)NC2CCCC2)cc1)NCC1CCCO1 (stereo unspecified) | -3.6% | 1.4 | 12.1 | 3.3 | 7.8 | -3.7
COc1ccc(N2CCN(Cc3cc(=O)c(OCC(=O)Nc4ccccc4)co3)CC2)cc1 | x | -0.2 | 2.2 | -2.8 | 10.5 | 0.3
COc1cccc(/C=C/C(=O)NNC(=O)c2ccco2)c1OC | x | 0.1 | 14.8 | 0.1 | 10.2 | -2.9
COC(=O)CN1C(=O)COc2ccc(S(=O)(=O)N3CCOCC3)cc21 | -3.0% | 1.1 | 5.6 | -1.1 | 46.3* | 0.1
O=C1N(c2ccccc2)c2ccccc2C1(Cc1ccncc1)Cc1ccncc1 | -1.1% | -1.9 | -2.4 | -1.5 | -1.0 | -14.1
C/C(=N/Nc1ccc(C(=O)O)cc1)c1ccc(O)c(O)c1O | 2.1% | -0.3 | 0.4 | u | -6.4 | 84.7*
SMILES | Apoferritin bind | D2 ag-1 | D2 PAM-1 | D2 ag-2 | D2 antag | D2 PAM-2
Cn1c(=NC(=O)c2ccc(S(=O)(=O)N3CCCc4ccccc43)cc2)sc2cc(S(C)(=O)=O)ccc21 | 3.5% | -0.2 | -2.3 | -0.8 | -6.3 | 7.0
O=C(O)C1CCCN1c1ncccn1 (stereo unspecified) | -4.1% | 0.0 | 6.0 | -1.8 | -2.9 | -0.1
COc1ccc(NC(=O)C2(c3ccc(NC(=O)c4ccc(C)cc4)cc3)CCCC2)cc1 | -6.1% | -0.2 | -4.3 | 0.4 | 34.2* | 8.4
Cc1ccc2nc(SCC(=O)Nc3c(F)cccc3F)[nH]c2c1 | -4.7% | 3.4 | -5.8 | 4.2 | -3.0 | -2.9
CC1CCN(CCOc2cccc(Br)c2)CC1 | -2.6% | 29.0 | -28.1 | -2.3 | 97.8* | -16.9
CCOC(=O)c1c(-c2ccc(OC)cc2)csc1NC(=O)CNCc1ccco1 | -0.2% | -0.6 | 0.8 | 1.3 | 2.7 | -6.9
Cc1cc(-c2ccc(C)c(S(=O)(=O)NCCc3ccccc3)c2)on1 | 7.3% | 0.1 | 1.0 | x | x | x
CCOc1ccc(CNCCN2CCCC2)cc1 | -15.5% | 0.6 | -18.7 | -3.9 | 74.1* | -14.4
Cc1ccc[n+](CC(=O)N2CCCc3ccccc32)c1 | -1.1% | 0.6 | -15.6 | 3.0 | 31.2* | -11.8
C=CCc1cc(Cl)ccc1OCCOCCNCCOC | -1.1% | 0.8 | -20.1 | -3.4 | 4.0 | -15.7
Cc1cc(OCCCCCN2CCCC2)ccc1Cl | -17.6% | 1.2 | -16.6 | -7.5 | 58.8* | -4.5
COc1ccccc1N1CCN(C(=S)Nc2ccc(F)cc2)CC1 | -4.6% | 1.1 | -3.3 | 3.0 | -10.5 | -15.4
O=[N+]([O-])c1cc2c(cc1CN1CCN(c3ccccc3F)CC1)OCO2 | -19.8% | 6.1 | -10.6 | -2.6 | -0.2 | -2.3
Cc1ccc(O)c(N)c1 | x | 0.2 | 1.6 | 8.5 | -8.4 | -27.1
CCN(CC)c1ccc2cc(C(=O)Nc3cccnc3N3CCOCC3)c(=O)oc2c1 | -4.8% | -0.9 | -3.1 | x | 8.2 | x
CCc1cccc(CC)c1NC(=O)CCCSc1nc2ccccc2s1 | -1.0% | -1.4 | -2.3 | 1.9 | 30.3* | 15.0
NC(=O)NC(=O)COC(=O)c1ccccc1OCc1ccc(F)cc1 | 1.4% | -0.8 | 1.2 | -2.6 | 3.7 | -9.5
